Data from PubChem BioAssay AID1778 (Sanford-Burnham Center for Chemical Genomics, 2009).
Several values for one entry are separate records, joined by “and”; a condition that tells them apart may be missing. Equal values may be shown once. Among all 290,000 compounds or so, about 260 (0.09%) were called active. Shown is part of a subset that was picked to be rich in actives. Measured potencies and affinities stand elsewhere. A number with no mark means an inactive call. No stated cut-off is given here; in the data, active means inhibition above about 50%; inactive means the rest.

Molecular target: Kappa-type opioid receptor (Homo sapiens) (UniProt P41145)
Experiment: KOR antagonists, beta-arrestin recruitment, cell-based, luminescence, uHTS (AID 1778)
Conditions: antagonist mode, active compounds read high; at 10 µM unless noted

Kappa-type opioid receptor (Homo sapiens), sequence (P41145 whole entry, looked up): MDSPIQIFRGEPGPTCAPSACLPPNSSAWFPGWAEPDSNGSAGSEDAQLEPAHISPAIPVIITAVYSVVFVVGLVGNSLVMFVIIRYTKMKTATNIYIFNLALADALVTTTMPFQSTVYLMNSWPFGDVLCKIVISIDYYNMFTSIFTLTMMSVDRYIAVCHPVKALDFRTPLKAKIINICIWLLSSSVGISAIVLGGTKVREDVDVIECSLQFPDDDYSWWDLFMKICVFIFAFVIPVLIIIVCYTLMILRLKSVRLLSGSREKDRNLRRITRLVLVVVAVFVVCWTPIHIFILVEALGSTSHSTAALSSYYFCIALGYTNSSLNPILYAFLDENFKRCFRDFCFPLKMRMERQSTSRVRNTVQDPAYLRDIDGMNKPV

Row | Structure (SMILES) | inhibition
1 | O=C(Nc1ccc(OC(F)(F)F)cc1)c1ccc2ccccc2n1 | -27.1%
2 | C/C=C(/C)C(=O)O[C@@H]1c2cc3c(c(OC)c2-c2c(cc(OC)c(OC)c2OC)[C@@H](OC(C)=O)[C@@H](C)[C@H]1C)OCO3 | 10.7%
3 | Cc1ccc(N=Nc2ccc(O)c3ncccc23)cc1C | 60.3% (active)
4 | O=C(Nc1nnc(-c2ccco2)o1)c1ccc2ccccc2c1 | 89.7% (active)
5 | COc1ccc(OCc2nnc(SCC(=O)Nc3ccccc3C#N)o2)cc1 | -9.7%
6 | COc1ccc(C(=O)/C=C/C(=O)N(Cc2ccc3c(c2)OCO3)C(C(=O)NC2CCCCC2)c2ccncc2)c(O)c1 (stereo not drawn) | 15.5%
7 | Cc1oc2c(c(=O)c1C)C(=O)CC(c1ccccc1)C2 (stereo not drawn) | -21.1%
8 | COc1ccccc1NC(=O)c1ccc(CSc2ncccn2)cc1 | 7.4%
9 | O=S1(=O)NC(=NCCc2ccccn2)c2ccccc21 | 20.9%
10 | COC(=O)C1=C(C(=O)OC)[C@@H]2N(C)c3ccc(OC)cc3[C@@]23C[C@@H](C(=O)OC)N(C(=O)c2cccs2)C3=N1 | -29.4% [at 20 µM]
11 | Cn1c(=O)c(C(=O)NCc2ccccc2Cl)c(O)c2ccccc21 | -41.3% [at 20 µM]
12 | Cc1cccc(CC2CC(=O)N(c3ccccc3)C2=O)c1 (stereo not drawn) | -23.5%
13 | CC1=NN(c2ccc(C)cc2)C(=O)/C1=C\C=C\c1ccccc1 | -74.7%
14 | COc1cccc(-n2nc(C#N)c(Cl)cc2=O)c1 | 32.8%
15 | CC(NCCC(c1ccccc1)c1ccccc1)c1ccccc1 (stereo not drawn) | -18.9%
16 | C/C(=N\NC(=O)c1cccc(Br)c1)c1cccnc1 | -7.4%
17 | O=[N+]([O-])c1c(Nc2ccccc2O)ccc2nonc12 | 35.9%
18 | Cc1nc(Cl)c(C(=O)NCc2ccccc2)c(C)c1Cl | 7.6%
19 | C/C(=N\NC(=O)c1cc2ccccc2cc1O)c1cccs1 | 1.2%
20 | c1cnc2c(c1)ccc1cccnc12 | -30.1% and 19.4%
21 | Oc1c(CN2CCc3ccccc3C2)cc(Cl)c2cccnc12 | -4%
22 | Cc1cccc(NC(=O)COC(=O)c2ccccc2SCC(=O)N2CCCC2)c1 | 30.1%
23 | COc1cc2c(c(OC)c1OC)-c1c(cc3c(c1OC)OCO3)[C@@H](OC(C)=O)[C@H](C)[C@H](C)C2 | 20.4%
24 | CSc1ccc(NC(=O)N2CC=C(n3c(=O)[nH]c4ccccc43)CC2)cc1 | 90.6% (active)
25 | COc1cc(C=O)ccc1OCCSc1ccc(Cl)cc1 | 16.4%

Row | Structure (SMILES) | inhibition
26 | O=[N+]([O-])c1ccccc1S(=O)(=O)Nc1ncccn1 | -24.4%
27 | CCOc1ccc2nc(NC(=O)c3cnc(C)cn3)sc2c1 | 54.4%
28 | CN1C(=CC=C2C=C(I)C(=O)C(I)=C2)C(C)(C)c2ccccc21 | 68.2% (active)
29 | COc1cc(NS(=O)(=O)c2ccc(C)cc2)c2ncccc2c1 | 7.9%
30 | COc1ccc(CNC2CCCc3ccccc32)cc1OC (stereo not drawn) | -0.9%
31 | CCCN1C2CCCC1CC(NC(=O)c1ccc(F)cc1)C2 (stereo not drawn) | 22.4%
32 | CCOc1cc(/C=C2\SC(=N)N(c3nccs3)C2=O)ccc1OCCN1CCOCC1 | -3.5%
33 | CCOC(=O)c1cc2c(ccc3ccccc32)oc1=O | -26.8% [at 20 µM]
34 | Cn1ccnc1SCc1nc2c(cnn2-c2ccccc2)c(=O)[nH]1 | -17.7%
35 | COc1cc(NS(=O)(=O)c2cn(C)cn2)cc(OC)c1 | -11.4%
36 | Cc1cccc(NC(=S)NC(NC(=O)OCc2ccccc2)C(Cl)(Cl)Cl)c1 (stereo not drawn) | -6.6%
37 | N#C/C(=C/c1ccco1)C(N)=S | -13.4%
38 | CC(C)NS(=O)(=O)c1ccc(CCC(=O)Nc2ccc3c(c2)OCCO3)cc1 | 7.5%
39 | COc1ccc(C[C@@H]2CN3C(=NC[C@@H]3C)N2C[C@H](C)NC(=O)c2ccc(C)c(Br)c2)cc1 | 40%
40 | CCOc1ccc(NC(=O)c2ccc(NC(=S)NC3CCCCC3)cc2)cc1 | 5.4% [at 20 µM]
41 | CC1CCCCN1C(=O)COc1ccccc1F (stereo not drawn) | -32.6% [at 20 µM]
42 | Cc1cccc(C(=O)OCC(=O)Nc2ccc(N3CCCCC3)cc2)c1O | -7.8%
43 | COCC1CCN(C(=O)c2cc(COc3ccc(-n4cncn4)cc3)on2)C1 (stereo not drawn) | -15.5%
44 | Oc1ccc(N=Nc2ccc3c(c2)OCO3)c2ccccc12 | 85.1% (active)
45 | C/C(=N\NC(=O)C(c1ccccc1)c1ccccc1)c1ccccn1 | 81.1% (active)
46 | CCCC(=O)N(C1CC(C)C(C#N)(C#N)C1(C#N)C#N)N(C)C (stereo not drawn) | 85.4% (active)
47 | O=C(N/N=C(\c1ccccc1)c1cccnc1)c1ccc(O)cc1 | 28.3%
48 | Oc1c(C(c2cccs2)N2CCN(c3ccccc3)CC2)ccc2cccnc12 (stereo not drawn) | 2.5%
49 | O=C(Nc1nc2c(F)cc(F)cc2s1)c1ccco1 | -20.5% [at 20 µM]
50 | Cc1cc(C)cc(Nc2nc3c(S(=O)(=O)c4ccccc4)nnn3c3ccccc23)c1 | -17.6%

Row | Structure (SMILES) | inhibition
51 | CNC(=O)CSc1nc2ccccc2c(=O)n1-c1cc(OC)ccc1OC | 0.7%
52 | Cc1ccc(CNC(=O)C2CCCN(c3nc(C)cc(C)n3)C2)cc1 (stereo not drawn) | -35.8% [at 20 µM]
53 | Oc1c(/C=N/c2ccccn2)sc2ccccc12 | -1.9%
54 | O=C(C1=C[C@H](c2ccccc2)C[C@H](OCc2ccc(CO)cc2)O1)N1CCN(Cc2ccc3c(c2)OCO3)CC1 | -13%
55 | O=C(c1ccc(-c2ccccc2)cc1)c1ccc([N+](=O)[O-])cc1 | -69.2%
56 | COC(=O)c1ccc(OC(=O)c2cccnc2SC)cc1 | -3.6%
57 | O=C1COc2ccc(C(=O)CSc3nnc(NCc4ccccc4)s3)cc2N1 | 21.4%
58 | Cc1nc(SCC(=O)N2CCOCC2)c2c(C)c(C)sc2n1 | -32.1%
59 | CCNc1cc(Nc2c(C)n(C)n(-c3ccccc3)c2=O)c([N+](=O)[O-])c2nonc12 | 13.1%
60 | CCOc1ccc(S(=O)(=O)N(C)CC(=O)NCc2ccco2)cc1 | 5%
61 | CCCCN(CCCNC(=O)C1CCN(S(=O)(=O)CC)CC1)c1ccccc1 | 23.2%
62 | CN1CCN(C2CC(=O)N(CCc3ccccc3)C2=O)CC1 (stereo not drawn) | 10.4%
63 | Cc1cc(OCC(=O)Nc2ccc(S(=O)(=O)N3CCN(C)CC3)cc2)ccc1Cl | -13.3%
64 | COc1ccc(N2CCN(CCCNC(=O)Cn3c(=O)c4cccn4c4ccccc43)CC2)cc1 | 47.8%
65 | O=C(O)c1ccc(-c2ccccc2)[nH]c1=O | 5.6%
66 | N#CC(C#N)=C1C=CC=CN1/C(=C\c1ccccc1)C(=O)c1cccs1 | -1%
67 | CC(C)Cn1c(C(C)NC(=O)Cc2ccccc2)nc2ccccc21 (stereo not drawn) | -13.7%
68 | CCO/C(=C/c1sc2ccc(OC)cc2[n+]1CCCS(=O)(=O)[O-])CC | 2.7%
69 | CCOC(=O)c1cnn(-c2nc(C)nc3sc4c(c23)CCC4)c1N | -9.9%
70 | COC(=O)CSc1nc2sc3c(c2c(=O)n1-c1ccc(OC)cc1)CCN(C)C3 | -14.3%
71 | COc1ccc(CSc2cccc3cccnc23)cc1[N+](=O)[O-] | -30.5%
72 | O=C1CCC([N+](=O)[O-])C(c2ccc(Cl)cc2)N1 (stereo not drawn) | -23.8%
73 | C/C(=N\NC(=O)Cc1ccc(Cl)cc1)c1ccccc1O | -29.7% [at 20 µM]
74 | Fc1ccccc1COc1ccc(/C=N/NC(=S)NCc2ccccc2)cc1 | -4.9%
75 | CC(=O)N(C1CC(C)C(C#N)(C#N)C1(C#N)C#N)N(C)C (stereo not drawn) | 17.9% [at 20 µM]

Row | Structure (SMILES) | inhibition
76 | CCC(=O)N1CC2(CC(c3cccc(NC(=O)COc4ccc(Cl)cc4)c3)=NO2)C[C@@H]1C(N)=O (stereo partly drawn) | 8.3%
77 | O=C(NCCN1CCOCC1)C(=O)NCc1ccc2c(c1)OCO2 | -60.9% [at 20 µM]
78 | C(=N\Nc1nc(-c2cccnc2)nc2ccccc12)/c1ccccc1 | -5.2%
79 | Cc1[nH][nH]c(=O)c1C(c1c(C)[nH][nH]c1=O)c1cn(Cc2ccc(Cl)c(Cl)c2)c2ccccc12 | -8.7%
80 | O=C(NC1CC2CCCC(C1)N2Cc1ccc(F)cc1)c1ccc(F)cc1 (stereo not drawn) | 13.6% [at 20 µM]
81 | Cc1ccc(Sc2cc(NCCCO)c([N+](=O)[O-])c3nonc23)cc1 | 5.8%
82 | Cc1cc([N+](=O)[O-])nn1CC(=O)NCCc1c[nH]c2ccccc12 | 4.9%
83 | Cc1ccc(-c2nnc(SCC(N)=O)n2C)cc1 | -13.4% [at 20 µM]
84 | COc1ccccc1NC(=O)CN1CC(=O)Nc2ccccc21 | 0%
85 | COC(=O)c1sc(N)c(C(=O)OC)c1CSc1nnnn1C | -5.2%
86 | CCCNS(=O)(=O)c1ccc(OCC(=O)N2CCCC2)cc1 | -18.5% [at 20 µM]
87 | Fc1ccc(-c2ccnc(=S)[nH]2)cc1 | 2.9%
88 | CCn1c(SCC(=O)Nc2nc3c(s2)CCCC3)nc2c1c(=O)n(C)c(=O)n2C | -6.8%
89 | O=C1/C(=C/c2ccc(O)c(O)c2)SC(=S)N1Nc1ccccc1 | 35.5%
90 | CN(CCCNC(=O)C1CCN(S(=O)(=O)N2CCC3(CC2)OCCO3)CC1)Cc1ccccc1 | -79.2%
91 | CCc1cc2c(=O)[nH]c(-c3ccccn3)nc2s1 | 104% (active)
92 | COc1ccc(NC(=O)C(Cl)=C(Cl)Cl)cn1 | 8%
93 | Cc1ccc(N=Nc2ccc(O)c3ncccc23)cc1 | -2.4%
94 | Cc1ccc(NC(=S)NCCCN2CCOCC2)cc1 | 6.6%
95 | CC(=O)OC[C@H]1O[C@@H](O/N=C/[C@@H](C)[C@H](OCc2ccccc2)C(C)C)[C@H](OC(C)=O)[C@@H](OC(C)=O)[C@@H]1OC(C)=O | -20.6%
96 | O=C1CSC(c2ccccc2Br)N1c1ccc(Cl)cn1 (stereo not drawn) | 2.8%
97 | CCOC(=O)C(=O)N1CCC(Cc2ccccc2)CC1 | 31.7%
98 | O=C(CSc1ccc2nnc(-c3ccccn3)n2n1)NCc1ccco1 | -19.3%
